Screens: PubChem BioAssay, National Center for Advancing Translational Sciences (NCATS)
Shown are actives, neighbours in structure and some others; about 12% of the full set was active somewhere.
G9a inh: G9a (human) methyltransferase inhibition | Potency, µM (top dose mostly 102 µM), inactives show top-dose activity, negative = inhibition, hits mostly inhibitors | G9a H3K9 monomethylation, AlphaScreen, 2 h | hit rate 8.8% among 350,000 | Q96KQ7; note: potency is the fitted concentration of half-maximal effect; % is set by controls: 0 for no effect and ±100 for the full control effect; nearly all actives have a fitted effect of over 75% in size
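AlphaScreen detection with an anti-monomethyl H3K9 antibody quantified product after a 2 h room-temperature reaction containing 500 nM biotinylated H3K9 peptide, 20 µM SAM and 20 nM enzyme, which had been preincubated 15 min with compound.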
PLK1 PBD block: blocks phosphopeptide binding to human PLK1 polo-box domain. Plk1 PBD binding of FITC phosphopeptide, fluorescence polarization. P53350. Potency, µM, inactives show max response, negative = inhibition, hits mostly inhibitors. hit rate 2.8% among 360,000. AID 720504; note: potency is the fitted concentration of half-maximal effect; series mostly up to about 57 µM; % is set by controls: 0 for no effect and ±100 for the full control effect; nearly all actives have a fitted effect of over 65% in size
BAZ2B inh: BAZ2B (human) inhibition | AID 504333 | hit rate 4.4% among 360,000 | AlphaScreen BAZ2B-H3K14Ac peptide displacement | Potency, µM (doses to about 114 µM), for the others: at the top dose activity change, negative = inhibition, actives largely listed as inhibitors; note: potency is the fitted concentration of half-maximal effect; % is set by controls: 0 for no effect and ±100 for the full control effect; nearly all actives have a fitted effect of over 60% in size
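Multi-concentration screen (max 110 uM) measuring displacement of acetylated histone H3 peptide from BAZ2B by AlphaScreen, using 50 nM protein, 50 nM peptide and 10 ug/mL streptavidin donor plus Ni-chelate acceptor beads.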
PI5P4K alpha inh: PI5P4K alpha (human) kinase inhibition; P48426; PI5P4Kalpha enzyme, ADP-Glo luminescence, 60 min; hits give low values; max response, %; hit rate 1.2% among 330,000; active = max response of -50% or lower; inconclusive = between -30% and -50%; inactive = -30% or higher; note: value at the top dose of about 77 µM; % is set by controls: 0 for no effect and ±100 for the full control effect
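Compounds were pin-transferred onto PI5P4Kalpha and substrate in HEPES pH 7.4 buffer with EGTA, CHAPS and 5% DMSO. ATP (5 microM final) started the reaction, which ran 60 minutes at room temperature before ADP-Glo detection.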
JMJD2A Tudor: inhibitors of human JMJD2A Tudor domain | hit rate 4.4% among 390,000 | O75164 | Potency, µM (titrated, usually from 114 µM), for the others: at the top dose activity change, negative = inhibition, actives largely listed as inhibitors | AlphaScreen JMJD2A-Tudor / H3K4me3 peptide binding; note: potency is the fitted concentration of half-maximal effect; % is set by controls: 0 for no effect and ±100 for the full control effect; nearly all actives have a fitted effect of over 50% in size
HP1b chromo inh: blocks HP1-beta chromodomain binding to methylated histone tails; AlphaScreen HP1-beta / biotin-H3K9me3 peptide binding; Potency, µM (top dose mostly 114 µM), for inactives: at the top dose activity change, negative = inhibition, usual class: inhibitors; hit rate 0.56% among 390,000; note: potency is the fitted concentration of half-maximal effect; nearly all actives have a fitted effect of over 70% in size
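AlphaScreen: HP1-beta (50 nM) preformed 30 min with biotin-H3(1-18)K9me3 peptide (50 nM) in PBS pH 7.4, 0.01% Tween-20. Compound added for 30 min at RT, then streptavidin donor/nickel chelate acceptor beads (10 ug/mL) for 30 min.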
Numbers without * were called inactive; u = inconclusive; x = no result shown; [ ] = another dose, or the depositor's remark. Unless noted, calls come from the whole dose curve; as a rule, active = well fitted curve in the direction sought with a large enough effect; inconclusive = small, poorly fitted or top-dose-only effect, or another doubt; inactive = no such curve, though single readings can be large; an effect the other way counts as inactive or inconclusive.

SMILES | G9a inh | PLK1 PBD block | BAZ2B inh | PI5P4K alpha inh | JMJD2A Tudor | HP1b chromo inh
CCC(C)NCCOCCOc1ccc(Br)cc1 (stereo not drawn) | u | -8.1% | 79.4µM* | 4.6 | 11.2µM* | u
Cc1cc(F)ccc1NC(=O)CCc1c(C)nn(-c2ccc(N3CCCCC3)nn2)c1C | u | 21.2µM* | -36.2%[57.1 µM] | -7.5 | u | 3.2%
COc1ccc(NCc2cccn2-c2nnc(N3CCC(C)CC3)s2)c(OC)c1 | 5.62µM* | x | u | x | 28.2µM* | u
COc1ccccc1C=NNC(=O)NN=Cc1ccccc1OC | x | 3.6% | x | -10.7 | -30.3% | 22.6%
O=C(COC(=O)c1cc(-c2cccs2)nn1-c1ccccc1)Nc1ccc(Cl)c([N+](=O)[O-])c1 | 39.8µM* | 3.7% | 0.6% | 0.0 | -18.2% | 11.2%
OCCOCCn1c(-c2ccccc2)nc(=S)c2c1CCCC2 | 50.1µM* | -37.1% | 5.7% | -1.3 | -10.3% | 20.2%
COc1ccccc1C(=O)Nc1ccccc1N1CCN(C(=O)c2ccc(Cl)cc2)CC1 | x | -19.5% | -38.6% | -0.2 | -12.4% | 14.1%
CCn1c(=O)c(CCC(=O)N2CCN(c3ccccn3)CC2)c(C)c2c(C)nn(-c3ccccc3)c21 | -20.4% | -8.0% | -23.0% | -2.4 | u | 6.7%
Cc1ccc(NC(=O)Cn2c(=O)n(Cc3nc(C)no3)c(=O)c3cc4c(cc32)OCO4)c(Cl)c1 | -24.1%[59 µM] | x | -5.3% | x | -17.2% | -6.6%
Oc1cccc(C2c3[nH]c4ccccc4c3CCN2Cc2ccoc2)c1 (stereo not drawn) | -39.4% | -13.0% | u | 1.6 | u | -16.2%
CCn1c(-c2cc3ccccc3cc2O)n[nH]c1=S | u | -18.1% | -34.1% | -10.1 | u | 10.9%
COn1c(=O)c(=O)n(O)c2ccccc21 | -1.0%[59 µM] | -10.9% | u | -10.8 | 79.4µM* | -5.3%
O=C(CCSc1nc(-c2ccco2)cc(C(F)(F)F)n1)N1CCN(c2ccccn2)CC1 | u | -4.2% | -12.9% | -4.5 | -25.7% | 28.6%
N=C1C=CC=C2C1=NC1(CCCCC1)N2O | u | -4.5% | 44.7µM* | x | u | u
CSc1nnc(-c2sc3cc(C(F)(F)F)cnc3c2-c2cccnc2)n1C | 50.1µM* | -2.8% | 4.6% | -3.5 | -7.8% | 19.7%
CCN(c1ccccc1)S(=O)(=O)c1cc(C(=O)OC(C)C(=O)Nc2ccc3c(c2)OCCO3)ccc1C (stereo not drawn) | 39.8µM* | -24.2% | u | -27.4 | u | -2.2%[57 µM]
CCN(CC)c1ccc(/C=N/N=C(N)N)c(O)c1 | -49.9% | 6.8% | -37.6% | -10.3 | u | 0.0%
O=C1c2ccccc2C(=O)N1c1noc2ccccc12 | x | x | x | x | -5.4% | x
COc1ccc(C(CNC(=O)C(CCSC)NC(=O)c2ccccc2OC)N2CCCCC2)cc1 (stereo not drawn) | 31.6µM* | 7.3% | -26.2% | -13.6 | -21.9% | 4.9%
CCCn1c(N)c(N(CCOC)C(=O)COC(=O)c2ccccc2NCCO)c(=O)[nH]c1=O | 8.91µM* | -6.6% | 12.2% | 0.2 | -9.7% | 12.3%
Cc1nn(CCC(N)=S)c2nc(-c3cccs3)cc(C(F)(F)F)c12 | 10µM* | 10.6µM* | -19.6% | -4.9 | -10.4% | -19.7%
CCCCCNCc1cccn1C | 8.5%[59 µM] | -11.0% | -36.8% | x | -29.7% | 5.9%
O=C(CCl)N1CCCC1c1ccc2c(c1)OCCO2 (stereo not drawn) | -30.6% | 26.7µM* | -36.8% | -3.0 | u | -17.6%[57 µM]
Cc1ccccc1-c1nc(CNC(=O)NC2CCCCC2)c(C)o1 | 4.6%[59 µM] | x | -10.1% | x | -10.6% | 31.3%
Cc1ccc(-c2cc(C(=O)N3CCN(c4ccccc4O)CC3)c3ccccc3n2)o1 | u | -3.6% | u | -3.1 | u | -1.2%
